Consider 63 compounds from PubChem BioAssay AID2252 (Southern Research Specialized Biocontainment Screening …, 2010).

Molecules are shown by their SMILES. Hit rate of the full screen: of about 2,300 compounds, about 1,500 (65%) were called active. The rule behind the calls is not given here. So high a share suggests a set chosen from earlier hits. A selection follows.

This test can be described thus: PubChem AID 2252. Particulars: THP-1 viability, CellTiter-Glo luminescence, 72 h; min viability: minimum viability across concentrations, concentration not given here; series mostly up to 50 µM. A general note: ATP-based viability assays read luminescence as a measure of living cells.
For the compound `CC(C)C(NS(=O)(=O)c1cccc2nsnc12)C(=O)N1CCn2c1nc1ccccc12` (stereo not drawn), the outcome was inactive.
For `O=S(=O)(Nc1cccc(-c2cn3c(n2)SCC3)c1)c1ccc(F)cc1F` the value was “inactive”; for `CCOc1ccc(N2CC(C(=O)OCC(=O)NCc3ccccc3)CC2=O)cc1` (stereo not drawn), “inactive”.
The entry for `O=C(NC(=S)Nc1c(F)cc(F)cc1Br)c1ccc2c(c1)OCCO2` is “inactive”; for `CCOC(=O)/C=C1/N(C)c2ccccc2C1(C)C` it is “inactive”.
`CCCCOc1ccc(CN2CCC(O)CC2)cc1`: the compound was classed as inactive.
For `CCO[C@H]1OC(C(=O)O)=C[C@@H](c2ccccc2)[C@@H]1CCCO` the value was “inactive”.
The entry for `CCc1nc(SCC(=O)NCCc2ccccc2)c2c(=O)n(C)c(=O)n(C)c2n1` is “inactive”; for `C/C(=C\C(=O)OCCCCCCCCC(=O)O)C[C@@H]1OC[C@H](C[C@@H]2O[C@H]2[C@@H](C)[C@H](C)O)[C@@H](O)[C@H]1O` it is “inactive”.
For `Cc1cc(C)n2nc(S(=O)(=O)Nc3c(Cl)cccc3Cl)nc2n1` the value was “inactive”; for `COc1cccc(OC)c1C(=O)Nc1ccc(N2CCN(S(C)(=O)=O)CC2)cc1`, “inactive”.
With `O=C(c1ccccc1F)N1C(=O)c2cccc3cccc1c23`, the outcome was inactive.
The entry for `CCc1cccc2c(C=C(C#N)C#N)cn(CC(=O)N3CCCCCC3)c12` is “inactive”; for `COc1ccc(-c2cc(C(=O)Nc3ccc(S(=O)(=O)Nc4onc(C)c4C)cc3)c3ccccc3n2)cc1OC` it is “inactive”.
Regarding `O=C1C(O)=C(O)C(=O)c2ccccc21`, the outcome was inactive.
For `Cc1cccc2cc(C(c3nnnn3Cc3ccccc3)N3CCN(C)CC3)c(=O)[nH]c12` (stereo not drawn) the value was “inactive”; for `O=C(C[n+]1cc(-c2ccc(Cl)cc2)n2c1CCC2)Nc1nc(-c2ccccc2)cs1`, “inactive”; for `C#CCOCCOCCOCCNc1nc(N2CCN(C(=O)[C@H](CCCCN)n3cc([C@@H](N)CO)nn3)CC2)nc(N2CCN(C(=O)[C@H](Cc3cc4ccccc4[nH]3)n3cc([C@@H](N)Cc4ccc(O)cc4)nn3)CC2)n1`, “inactive”.
The entry for `COc1ccc(-n2nnc3c(SCC(=O)N4CCCc5ccccc54)ncnc32)cc1` is “inactive”; for `CC(C)(C)SCCNC(=O)c1ccccc1` it is “inactive”; for `Cc1cc(C)c2c(=O)[nH]c(SCC(=O)N3CCCCC3)nc2n1` it is “inactive”.
With `CN(CC(=O)NCc1ccncc1)S(=O)(=O)c1ccccc1`, the result was inactive.
The entry for `O=C(Nc1ccc2c(c1)OCCO2)C(=S)NCc1ccccc1` is “inactive”.
For `CCN(CC)CCn1nc(C)nc1-c1ccccc1O` the value was “inactive”; for `CCN(CC(=O)Nc1ccc(C(=O)OC)cc1)C1CCCCC1`, “inactive”.
The entry for `CC(=O)NS(=O)(=O)c1ccc(Nc2ccc([N+](=O)[O-])c3nonc23)cc1` is “inactive”; for `O=C(NC(CO)Cc1ccc([N+](=O)[O-])cc1)C(Cl)Cl` (stereo not drawn) it is “inactive”.
Take `C#CCOCCOCCOCCNc1nc(N2CCN(C(=O)[C@H](Cc3cc4ccccc4[nH]3)n3cc([C@@H](N)CC(C)C)nn3)CC2)nc(N2CCN(C(=O)[C@H](Cc3cc4ccccc4[nH]3)n3cc([C@@H](N)CC(C)C)nn3)CC2)n1`: the compound was called inactive.
The entry for `COCCN1C(=O)C(=O)/C(=C(/O)c2cccc(OC)c2)C1c1ccncc1` (stereo not drawn) is “inactive”; for `Cc1cccc(NC(=O)CSc2nc3c([nH]c4ccccc43)c(=O)n2C)c1` it is “inactive”.
The entry for `O=C(COc1ccc(Cl)cc1)Nc1cccc(-c2ccc3nncn3n2)c1` is “inactive”; for `CO[C@H]1/C=C/O[C@@]2(C)Oc3c(C)c(O)c4c(O)c(c(C=NN5CCN(C)CC5)c(O)c4c3C2=O)NC(=O)/C(C)=C\C=C\[C@H](C)[C@H](O)[C@@H](C)[C@@H](O)[C@@H](C)[C@H](OC(C)=O)[C@@H]1C` it is “inactive”.
For `CCOC(=O)c1ccc(NC(=O)c2cc3c(s2)CCC3)cc1` the value was “inactive”.
As for `CCC1(CC)C(=O)NC(=O)NC1=Nc1cccc(OC)c1`, the call was inactive.
For `CCOc1ccc2nnnn2n1` the value was “inactive”; for `CCCCC(=O)Nc1ccc(F)c(Cl)c1`, “inactive”; for `Clc1ccc(Cn2cc(Br)cn2)cc1Cl`, “inactive”.
As for `CCOC(=O)CSc1nc(-c2ccccc2)nc2ccccc12`, the compound was called inactive.
For `COc1ccccc1NC(=O)Cn1c(=O)n(CCc2c[nH]c3ccccc23)c(=O)c2cccnc21` the value was “inactive”; for `c1ccc(N2CCN(c3nc4ccccc4[nH]3)CC2)nc1`, “inactive”; for `C=CCOc1ccc(-c2n[nH]c(=S)o2)cc1`, “inactive”.
For `C=CC1=C(C(=O)O)N2C(=O)[C@@H](NC(=O)/C(=N\O)c3csc(N)n3)[C@H]2SC1` (stereo in doubt) the value was “inactive”; for `COc1ccc(/C=N/NC(=O)c2cccnc2)cc1`, “inactive”; for `Cc1ccc2cc(-c3noc(C4CCCO4)n3)c(=O)[nH]c2c1` (stereo not drawn), “inactive”.
Regarding `CCOc1ccc(NC(N)=O)cc1`, the result was inactive.
For `Clc1ccc(OCc2nn3c(C4CCCCC4)nnc3s2)c(Cl)c1` the value was “inactive”; for `COc1ccccc1CNC(=O)COC(=O)CCC(=O)c1cccs1`, “inactive”.
The entry for `O=c1c2ccccc2ncn1Cc1ccc(Cl)cc1` is “inactive”; for `COc1nc(N(C#N)CC(N)=O)nc(N2CCCC2)n1` it is “inactive”; for `Cc1ccc(-c2c(C)n([O-])c3c([n+]2=O)CCCC3)o1` it is “inactive”.
For `O=S(=O)(c1ccccc1)c1nc(-c2cccs2)oc1NCC1CCCO1` (stereo not drawn) the value was “inactive”; for `C#CCOCCOCCOCCNc1nc(N2CCN(C(=O)C(Cc3cc4ccccc4[nH]3)n3cc(C(N)C(C)CC)nn3)CC2)nc(N2CCN(C(=O)C(Cc3cc4ccccc4[nH]3)n3cc(C(N)C(C)CC)nn3)CC2)n1` (stereo not drawn), “inactive”; for `CC[C@H]1OC(=O)[C@H](C)[C@@H](O[C@H]2C[C@@](C)(OC)[C@@H](O)[C@H](C)O2)[C@H](C)[C@@H](O[C@@H]2O[C@H](C)C[C@H](N(C)C)[C@H]2O)[C@](C)(OC)C[C@@H](C)C(=O)[C@H](C)[C@@H](O)[C@]1(C)O`, “inactive”.
For `CCOC(=O)Cc1[nH]nc2c1C(c1ccoc1)C(C#N)=C(N)O2` (stereo not drawn), the result was inactive.
For `O/N=C/c1ccc(OCc2ccccc2)c(Cl)c1` the value was “inactive”; for `C#CCOCCOCCOCCNc1nc(N2CCN(C(=O)[C@H](Cc3ccc(O)cc3)n3cc([C@@H](N)CC(C)C)nn3)CC2)nc(N2CCN(C(=O)[C@H](Cc3cc4ccccc4[nH]3)n3cc([C@@H](N)CC(C)C)nn3)CC2)n1`, “inactive”.
With `Cc1ncc([N+](=O)[O-])n1CC(=O)NC1CCCC1`, the compound was classed as inactive.
Consider `Cc1ccc(N(C(=O)c2sc(C)nc2C)C(C(=O)NCc2ccco2)c2ccccc2)cc1` (stereo not drawn), for which the compound was called inactive.
On to `CCOC(=O)c1ccc(CNCc2ccc(Br)cc2)cc1`, for which the compound was classed as inactive.
For `Cc1cc(C)cc(NC(=O)C(Sc2nnc(C)c(=O)[nH]2)c2ccccc2)c1` (stereo not drawn), the result was inactive.
For `Nc1ccc(S(=O)(=O)Nc2nccs2)cc1` the value was “inactive”; for `CC(C)c1cc(C(=O)Nc2ccc3c(c2)OCO3)no1`, “inactive”.
For `CC1Cc2ccccc2N1C(=O)CN1C(=O)C(=O)N(Cc2ccccc2)C1=O` (stereo not drawn) the value was “inactive”.
